Screens from PubChem.
D1 potentiator: potentiators of human D1 dopamine receptor; P21728; HEK293 TREx D1 cells, calcium flux, dopamine EC20 potentiation; potentiation, % at 10 µM; 0.036% of 360,000 active; in the data active = potentiation above about 30%; also: 0% is about no effect
D1 antag: blocks dopamine activation of the human D1 receptor; P21728; HEK293 TREx D1 cells, calcium flux, dopamine EC80; stronger effect = lower value; activity change, negative = inhibition, % at 10 µM; 3.2% of 360,000 active; AID 504652; in the data active = activity change below about -30%; also: % is scaled to controls: 0 for no effect and ±100 for the full control effect
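Cells carrying a force-coupled, tetracycline-inducible human D1 receptor report calcium flux. Each well gets a 10 s baseline, compound with 180 s monitoring, then an EC80 dopamine stimulus with a second 180 s kinetic read.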
TRHR PAM: allosterically enhances the human TRH receptor | enhancement, % at 2 µM | 0.66% of 360,000 active | P34981 | AID 493056 | TRHR cells, fluo-8 calcium fluorescence, EC20 TRH enhancement; in the data active = enhancement above about 30%; also: 0% is about no effect
Target sequence (P34981 whole entry, looked up): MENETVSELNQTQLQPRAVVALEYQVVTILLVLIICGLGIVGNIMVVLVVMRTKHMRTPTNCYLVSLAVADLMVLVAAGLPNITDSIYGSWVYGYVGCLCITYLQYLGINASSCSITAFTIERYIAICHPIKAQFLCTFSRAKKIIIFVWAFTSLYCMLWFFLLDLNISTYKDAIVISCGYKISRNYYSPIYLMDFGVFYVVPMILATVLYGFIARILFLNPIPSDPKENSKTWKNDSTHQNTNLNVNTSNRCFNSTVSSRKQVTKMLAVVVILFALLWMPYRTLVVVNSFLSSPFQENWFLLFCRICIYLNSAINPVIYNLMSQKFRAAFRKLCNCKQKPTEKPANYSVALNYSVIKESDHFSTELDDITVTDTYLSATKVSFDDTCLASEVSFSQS
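TRHR-expressing cells loaded with fluo-8 calcium dye were read kinetically (ex 480/em 530) during compound addition, then stimulated with an EC20 of TRH (10 nM final). Enhancement of the Gq-mediated intracellular calcium response was scored.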
TRHR ag: activates the human TRH receptor; TRHR cells, calcium flux fluo-8, FDSS agonist mode; P34981; 0.18% of 360,000 active; AID 493084; activation, % at 2 µM; also: 0% is about no effect
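Read-out: compound-evoked intracellular calcium rise in TRHR cells, fluo-8 dye, kinetic FDSS fluorescence at 1 s/cycle following a 10-cycle baseline. Cells cultured overnight before dye loading (30 min–1.5 h, RT).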
D1 agonist: activates the human D1 dopamine receptor; 1% of 360,000 active; HEK293 T-REx D1 cells, calcium flux, agonist mode; activation, % at 2 µM; AID 504660; also: 0% is about no effect
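Inducible HEK293 T-REx D1 cells, force-coupled to calcium signalling, were plated at 4000 cells/well with tetracycline and held overnight at 30 C. After no-wash calcium dye loading, compound-evoked calcium rise over 180 s flagged agonists.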
Numbers without * were called inactive; x = no result given. Sampled rows, rich in hits. Any-hit rate of the full collection: about 4.7%. Rule as the data show it, unless noted: active = activation above about 30%; inactive = the rest.

SMILES | D1 potentiator | D1 antag | TRHR PAM | TRHR ag | D1 agonist
COc1ccc(NC(=O)Cn2cc(S(=O)(=O)c3ccccc3)c(=O)c3cc4c(cc32)OCO4)cc1 | -3.9 | -46.6* | 1.6 | 0.6 | 3.9
FC(F)C(F)(F)Oc1cccc(-c2n[nH]c(=S)n2Cc2ccccc2)c1 | 4.1 | -39.5* | 2.1 | -0.2 | 0.2
Cc1ccc(S(=O)(=O)N/N=C/c2ccc(OC3CSC3)cc2)cc1 | -8.6 | -21.0 | 3.7 | 7.8 | 60.9*
COc1ccc(S(N)(=O)=O)cc1C(=O)NCCCN1CCN(c2ccccc2OC)CC1 | -13.9 | -11.9 | -3.2 | 0.7 | 2.0
CCc1ccc(C2C(C#N)=C(N)SC(N)=C2C#N)cc1 | -3.0 | -10.4 | 1.3 | -0.3 | 30.1*
CC(C)/C=C/CN1CCCC(N2CCN(c3cccc(Cl)c3)CC2)C1 (stereo unspecified) | -7.0 | -37.1* | 0.0 | 0.6 | 6.3
O=C(O)/C=C/c1ccc(S(=O)(=O)NCc2ccco2)cc1 | -1.9 | -0.3 | -3.9 | 0.6 | 4.6
CCOC(=O)c1c(CSCc2ccccc2)oc2ccc(O)c(CN(C)C)c12 | -2.7 | 1.3 | -9.0 | 0.1 | 36.3*
O=C(Nc1ccc(Cl)cc1)Nc1cc([N+](=O)[O-])ccc1F | -4.2 | -37.4* | -8.7 | 1.8 | 12.4
O=C(COC(=O)CN1C(=O)c2ccccc2C1=O)Nc1ncc(Cl)cc1Cl | -3.7 | -7.0 | 13.6 | -0.1 | 0.4
CNC(=O)c1ccccc1NC(=O)C1CC(=O)N(C(C)C)C1 (stereo unspecified) | -1.3 | 8.5 | 37.2* | 0.8 | 0.0
CCCCN(Cc1ccco1)C(=O)Cn1ncc2c([nH]c3ccccc32)c1=O | -2.1 | 11.7 | 7.7 | -0.7 | 9.5
Cc1ccc2nc3c(c(Nc4ccccc4)c2c1)CCC3 | -5.3 | -11.3 | 4.7 | -0.9 | 1.1
Cc1ccc(NC(=O)c2ccc(S(=O)(=O)N3CCC(C)CC3)cc2)cc1 | -5.3 | -39.2* | 3.6 | -0.1 | 0.4
Cc1ccc(NC(=O)c2ccccc2NS(=O)(=O)c2ccc(Cl)s2)cc1S(=O)(=O)N1CCOCC1 | -6.1 | -50.5* | -22.7 | -1.0 | 34.4*
CSc1ccc(CCNC(=O)c2cc3cc4cc(C)ccc4nc3s2)cc1 | -4.3 | 9.6 | 0.9 | 0.3 | 5.5
CC(NCc1ccc(S(N)(=O)=O)cc1)C(=O)Nc1cc([N+](=O)[O-])ccc1Cl (stereo unspecified) | -5.8 | 8.5 | -0.5 | 0.0 | 1.0
Cc1ccc(C(=O)CSc2nc3cc(C(=O)NC4CCCC4)ccc3c(=O)n2CC2CCCO2)cc1 (stereo unspecified) | 3.5 | 4.2 | -1.9 | 1.0 | 1.2
COC(=O)C1=C(C)OC(N)=C(C#N)C1c1ccccc1F (stereo unspecified) | -9.1 | -13.9 | -2.3 | -0.1 | -0.1
Nn1c(SCC(=O)Nc2ccc3c(c2)OCCO3)nnc1-c1cccnc1 | -1.1 | -37.4* | -5.3 | 0.2 | 2.2
COc1cccc(CNn2c(-c3cccc(C)c3)nc3ccccc3c2=O)c1 | -4.5 | 7.7 | 37.5* | 0.7 | 5.0
COC(=O)c1ccc(N2CCOCC2)c(NC(=O)c2ccc3c(c2)OCO3)c1 | -5.3 | -12.2 | 1.1 | -0.3 | 0.9
Cc1ccc2oc3c(c(=O)c2c1)C(c1cccc(O)c1)N(Cc1ccccc1Cl)C3=O (stereo unspecified) | 0.6 | -54.8* | 10.7 | -0.4 | 0.6
CC(=O)N1N=C2/C(=C/c3ccccc3)CCCC2C1c1ccccc1 (stereo unspecified) | 0.0 | -11.1 | 30.5* | -0.6 | 5.7
Cc1nn2c(C)c(C(=O)NCc3ccc(OC(C)C)cc3)cnc2c1-c1ccc(F)cc1 | -6.2 | -0.8 | 3.2 | 0.2 | 0.9
Cc1cc(C)n(-c2ccc(NC(=O)C3CCN(Cc4cnc(C)s4)CC3)cc2)n1 | -1.1 | 2.8 | 1.3 | -0.2 | 1.0
O=C(CSc1nnc(-c2cccnc2)n1-c1ccccc1)Nc1ccc2c(c1)OCO2 | -4.0 | -60.6* | -3.5 | -0.6 | 0.4
COc1ccc(CCN(C)Cc2ccc(OCc3ccccc3)c(OC)c2)cc1OC | -12.5 | -41.5* | 6.1 | 0.0 | 86.8*
c1ccc(SCCN2CCc3ccccc3C2)cc1 | -2.5 | -73.1* | 14.7 | -1.3 | 1.5
CN1C(=O)c2ccc(C(=O)NCc3ccc4c(c3)OCO4)cc2C1=O | -3.1 | -33.7* | 0.9 | -0.4 | 0.4
